KCNQ2 inh: inhibitors of rat KCNQ2 potassium channel | O88943 | CHO-K1 KCNQ2, FluxOR thallium flux, 20 min; active compounds read low | B-score at 10 µM | actives 1.1% (n = 310,000);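 active = fluorescence ratio B-score at most minus 3 library SDs, with starting brightness B-score within 2 library SDs, cut at about -5.5 in these data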
KCNQ2 enhance: enhances the rat KCNQ2 potassium channel; O88943; CHO-K1 KCNQ2, FluxOR thallium flux fluorescence; active compounds read high; B-score at 10 µM; actives 0.54% (n = 310,000);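 active = fluorescence ratio B-score at least 3 SD of library B-scores, with initial fluorescence B-score within 3 of them, cut at about 5.3 in these data; same plate scores as AID 2156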;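 also: B-score of peak minus minimum over baseline fluorescence ratio after K+ and Tl+ stimulus; positive B-score means potentiation of KCNQ2 with more thallium influx and brighter signal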
KCNQ2 block conf: confirmation of rat KCNQ2 potassium channel inhibitors; shares compounds with KCNQ2 inh; KCNQ2-expressing cells, thallium flux, inhibition; active compounds read low; activity change, negative = inhibition, % at 10 µM; actives 57% (n = 1,000); AID 493025;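 also: 0% = vehicle wells and values are ratio percent relative to vehicle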
KCNQ1 spec: KCNQ2 inhibitor that also affects human KCNQ1 channel | shares compounds with KCNQ2 inh | KCNQ1-expressing cells, FluxOR thallium flux fluorescence; active compounds read low | activity change, negative = inhibition, % at 10 µM | actives 15% (n = 1,000);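 active = activity change at least 3 SD of negative controls below their mean in both duplicate wells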;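 also: CHO cells stably transfected with KCNQ1 and depolarized by potassium stimulus; peak minus minimum fluorescence over baseline after thallium addition; 0% = vehicle negative control and -100% = blank without thallium stimulus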
Target sequence (P51787 whole entry, looked up): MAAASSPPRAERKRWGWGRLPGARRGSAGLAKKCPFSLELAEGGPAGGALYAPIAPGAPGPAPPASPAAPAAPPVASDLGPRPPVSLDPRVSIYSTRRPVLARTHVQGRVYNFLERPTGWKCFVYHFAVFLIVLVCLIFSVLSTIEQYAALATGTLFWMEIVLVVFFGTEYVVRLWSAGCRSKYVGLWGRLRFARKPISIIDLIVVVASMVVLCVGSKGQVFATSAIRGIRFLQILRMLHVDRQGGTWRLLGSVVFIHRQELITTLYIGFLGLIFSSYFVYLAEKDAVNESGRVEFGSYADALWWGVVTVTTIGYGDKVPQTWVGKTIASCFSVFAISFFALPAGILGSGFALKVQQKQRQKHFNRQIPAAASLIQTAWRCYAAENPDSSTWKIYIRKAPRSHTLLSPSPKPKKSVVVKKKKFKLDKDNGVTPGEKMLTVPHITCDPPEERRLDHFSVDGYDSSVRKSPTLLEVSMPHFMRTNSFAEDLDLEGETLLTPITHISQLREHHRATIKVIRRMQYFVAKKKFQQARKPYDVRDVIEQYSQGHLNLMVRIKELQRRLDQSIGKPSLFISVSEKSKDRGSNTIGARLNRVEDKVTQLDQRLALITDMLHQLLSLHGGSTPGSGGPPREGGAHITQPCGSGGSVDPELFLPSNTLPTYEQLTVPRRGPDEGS
CHO parental ctr: activity in parental CHO cells lacking KCNQ2; shares compounds with KCNQ2 inh; thallium flux counter-screen; active compounds read low; activity change, % at 10 µM; actives 14% (n = 1,000);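 also: 0% = vehicle negative controls with stimulus buffer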
KCNQ2 patch conf: blocks rat KCNQ2 current in automated patch clamp; shares compounds with KCNQ2 inh; KCNQ2-expressing cells; calls only at 10 µM; actives 49% (n = 550)
Active calls of the source: *; i = inactive; x = no result shown; + = active, no number. Shown are actives, neighbours in structure and some others; about 1.6% of the full set was active somewhere. Unless noted, no rule for the calls is given here.

SMILES	KCNQ2 inh	KCNQ2 enhance	KCNQ2 block conf	KCNQ1 spec	CHO parental ctr	others
Cc1ccc(NC(=S)NNS(=O)(=O)c2ccc3ccccc3c2)cc1Cl	i	x	x	x	x
CCOC(=O)c1ccccc1NC(=O)CN1C(=O)NC(C)(CCc2ccccc2)C1=O (centres undefined)	i	x	x	x	x
CN(Cc1ccccc1)C(=O)COC(=O)c1ccccc1NS(=O)(=O)c1cccc(N)c1	i	x	x	x	x
CCN1C(=O)CSC1=Nc1ccccc1Cl	i	0.88	x	x	x
C/C(=N\NC(=O)c1cccc2ccccc12)c1ccccn1	i	x	x	x	x
CCc1cc2c(nc1CC)CCN(CC/C(C)=N/O[C@@H](C)c1cc(-c3c(C)cc(C)cc3C)no1)C2	-10.2*	-10.2	i	i	i
O=C(Cn1cnnn1)NC1CCCN(Cc2ccccc2F)C1 (centres undefined)	i	x	x	x	x
Cc1cccc(NC(=O)CSCC(=O)NNC(=O)c2ccoc2C)c1	i	x	x	x	x
O=C(COc1ccc2ccccc2c1)N1c2ccccc2Sc2ccccc21	-8.87*	-8.87	-27.5%*	i	i	KCNQ2 patch conf=i
Cn1cnnc1SCCC(=O)Nc1ccccc1	-8.26*	-8.26	i	i	i
O=C(CSc1nc2ccccc2c(=O)n1NC(=O)c1ccccc1)c1ccccc1	-11.7*	-11.7	-15.5%*	i	i	KCNQ2 patch conf=+
CCOC(=O)C1=C(C)N(CCCC(=O)O)C(=O)NC1c1cccs1 (centres undefined)	i	x	x	x	x
COc1ccc(-n2c(=O)c3c4c(sc3n(CC(=O)NC3CCCC3)c2=O)CCCC4)c(OC)c1	-6.71*	-6.71	i	i	i
CCOC(=O)C1C(=O)C=C(c2ccc([N+](=O)[O-])cc2)CC1c1ccccc1 (centres undefined)	i	x	x	x	x
COc1ccc(OC)c(NC(=S)N2CCN(Cc3ccccc3)CC2)c1	i	1	x	x	x
c1ccc(CSc2cc3ccccc3[nH]2)cc1	i	x	x	x	x
CN(c1ccccc1C(=O)NCc1ccccc1Cl)S(=O)(=O)c1ccccc1	-10.1*	-10.1	i	i	i
CCOc1ccc(Nc2nc(NCC3CCCO3)c3ccccc3n2)cc1 (centres undefined)	-6.71*	-6.71	i	i	i
C=CCn1c(NCc2c[nH]c3ccccc23)nc2ccccc21	-10*	-10	-29.5%*	i	i	KCNQ2 patch conf=+
COc1cc(/C=N/Nc2nc(C)cc(C)n2)cc(OC)c1OC	i	0.33	x	x	x
Cc1ccc(C(=O)N2CCN(c3ccc(F)cc3)CC2)cc1S(=O)(=O)N1CCCCC1	i	x	x	x	x
COC(=O)C1CCN(C(=O)CSc2nnc(-c3ccccc3)o2)CC1	i	0.59	x	x	x
COc1ccc(-c2nc(=S)[nH][nH]2)cc1OC	i	x	x	x	x
O=C(CNC(=O)c1ccco1)OCC(=O)c1ccc(Cl)cc1Cl	i	0.49	x	x	x
Cc1ccc(S(=O)(=O)N2CCC(=O)N(C(COCc3ccc(Cl)c(Cl)c3)Cc3ccccc3)CC2)cc1 (centres undefined)	i	x	x	x	x
SMILES	KCNQ2 inh	KCNQ2 enhance	KCNQ2 block conf	KCNQ1 spec	CHO parental ctr	others
COc1c(Cl)cc(Cl)cc1CNCc1ccccc1	i	x	x	x	x
CC(C)C[C@H](NC(=O)N1CCn2c1nc1ccccc12)C(=O)NCc1ccccc1	-6.68*	-6.68	i	i	i
O=C(Cn1c(=O)c2cccn2c2cccnc21)N1CCN(c2ccccc2F)CC1	i	x	x	x	x
CCOC(=O)N1CCC(c2cc(=O)n3[nH]cc(C(=O)OC)c3n2)CC1	i	x	x	x	x
COC(=O)c1cccc(Nc2c3c(nc4ccccc24)CCC3)c1	-6.63*	-6.63	-25.5%*	i	i	KCNQ2 patch conf=+
O=C(CCN1CCCC1Cc1ccccc1)c1ccc2c(c1)OCCO2 (centres undefined)	-7.9*	-7.9	-35.0%*	-29.5%*	-24.5%*	KCNQ2 patch conf=+
Cc1cc(C)c(-c2cc(NC(=O)COC(=O)c3ccc(CO)cc3)n(-c3ccccc3)n2)cc1C	i	x	x	x	x
CCCCOC(=O)C[N+](C)(C)CCOC1CC2CCC1(C)C2(C)C (centres undefined)	i	x	x	x	x
O=C(CCn1c(=O)[nH]c2ccsc2c1=O)N(CCc1ccccc1)Cc1ccccc1	-7.42*	-7.42	-25.5%*	i	i	KCNQ2 patch conf=+
COc1ccc(C(OCC(O)CNC(C)c2ccccc2)c2ccc(OC)cc2)cc1 (centres undefined)	i	x	x	x	x

Source: PubChem BioAssay (Johns Hopkins Ion Channel Center)
